In the library only some 2.2% were active in any assay of this set; here they are far more common.
aSyn yeast inh: inhibitors of alpha-synuclein toxicity in yeast | Yeast expressing alpha-synuclein, growth rescue, BacTiter-Glo, 24 h | Potency, µM (titrated, usually from 46.1 µM), inactives show at the highest dose growth rescue (activation), actives largely listed as activators | 370,000 tested, 0.14% active; also: % of control where 0% means no effect; nearly all actives have a fitted effect of over 65% in size
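Readout is rescue of growth in alpha-synuclein-expressing yeast, so inhibitors of toxicity appear as activators. Growth after 24 hr at 30 deg C in galactose medium is quantified by luminescence.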
Mito fusion yeast: blocks mitochondrial division or promotes mitochondrial fusion | S. cerevisiae fusion-defective mutant growth rescue, CellTiterGlo 48 h | Potency, µM (titrated, usually from 46.1 µM), without a hit: at the highest dose growth rescue (activation), most hits filed as activators | 320,000 tested, 0.23% active | AID 485298; also: % of control where 0% means no effect; nearly all actives have a fitted effect of over 45% in size
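Yeast fusion mutant, YPEG (non-fermentable carbon), compound, 48 h at 37C non-permissive; CellTiterGlo added, 10 min RT, luminescence read. Rescued growth = division inhibition.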
FUS suppressor: FUS proteinopathy suppression in yeast; Potency, µM (top dose mostly 76.6 µM), most hits filed as activators; 390,000 tested, 0.24% active; S. cerevisiae FUS-expressing, growth rescue, OD600, 24 h;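 also: plate controls were DMSO vehicle for no effect and reference control for full effect; nearly all actives have a fitted effect of over 55% in size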
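Steps: raffinose overnight preculture; dilution to OD 0.005 in 2% galactose minimal medium; compound addition (concentration series); 24hr at 30C, 99% humidity; absorbance read at 600 nm.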
Abeta yeast res: restores growth of yeast expressing A-beta42 peptide; yeast expressing A-beta42, growth rescue, OD600, 48 h; response scale: 0% DMSO, 100% iron-clioquinol control; Potency, µM (titrated, usually from 46.1 µM), actives largely listed as activators; 410,000 tested, 0.063% active; AID 1347071; also: nearly all actives have a fitted effect of over 55% in size
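Yeast A-beta toxicity model in growth medium with pinned compounds, 48 h at 30 C; growth read as absorbance at 600 nm. Normalized to FeCl3/clioquinol equimolar mix (positive) and DMSO (negative).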
TDP43 rescue: inhibitors of TDP-43 toxicity in yeast; AID 652104; 410,000 tested, 1.8% active; TDP-43 expressing yeast growth rescue, BacTiter-Glo, 24 h; Potency, µM (top dose mostly 46.1 µM), for the others: top-dose growth rescue (activation), hits mostly activators; also: % of control where 0% means no effect; nearly all actives have a fitted effect of over 50% in size
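Galactose-induced TDP-43 yeast, OD600=0.02, compound pinned; 24 hr, 30 deg C; BacTiter-Glo luminescence for growth. Inhibitors of TDP-43 toxicity read as activators.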
* hit, by the source's call; i = inactive; u = inconclusive; x = no result given; [ ] = another dose, or the depositor's remark. Calls follow the shape of the dose curve; as a rule, active = well fitted curve in the direction sought with a large enough effect; inconclusive = small, poorly fitted or top-dose-only effect, or another doubt; inactive = no such curve, though single readings can be large; an effect the other way counts as inactive or inconclusive. Potency is read from the fitted curve at half-maximal effect.

SMILES	aSyn yeast inh	Mito fusion yeast	FUS suppressor	Abeta yeast res	TDP43 rescue
CCN(CC)C(=O)[C@H]1C[C@H](CC(=O)NCC23CC4CC(CC(C4)C2)C3)C(=O)N2CCc3c([nH]c4ccc(Cl)cc34)[C@]12C	u	x	i	i	20µM*
Cc1ccc(CN=c2c([N+](=O)[O-])nn(-c3cccc(Cl)c3)n2O)cc1	10.0%	-1.5%	i	u	10µM*
Cc1cccc(NC(=O)C2CCN(S(=O)(=O)c3c(C)nn(C)c3C)CC2)n1	0.2%	-2.4%	i	i	13.7%
COc1ccc(C2CC(c3cccs3)=NN2C(=O)CSC2=NCCS2)cc1 (stereo not drawn)	9.3%	-1.5%	35.5µM*	i	28.6%
O=C(c1cccc(Cl)c1)N1CCC(c2nc3ccccc3o2)CC1	x	x	i	i	12.6µM*
CCCC(=O)NC(=S)Nc1ccc(S(=O)(=O)Nc2ccc(OCC)cc2)cc1	28.1%	15.8µM*	i	i	u
CCN(CC)c1ccc2c(C)c(Cl)c(=O)oc2c1	-5.4%	-0.3%	i	i	-10.8%[9.22 µM]
CCn1cc(C(=O)OCC(=O)c2cc(C)n(-c3ccc(OC(F)F)cc3)c2C)c(=O)c2ccc(C)nc21	-0.2%	11.4%	x	i	12.6µM*
O=C(c1cc2c(=O)n3ccccc3nc2s1)N1CCN(c2cccc(Cl)c2)CC1	11.0%	u	u	i	u
Cc1ccc(C)c(N2CCN(C(=O)c3ccc(N4CCCC4=O)cc3)CC2)c1	2.4%	-3.6%	i	i	20µM*
Cc1ccc2[nH]cc(C(c3ccccc3)c3cccs3)c2c1 (stereo not drawn)	x	x	i	i	8.91µM*
Cc1ccc2nc(-c3ccco3)c(Cc3cccc(F)c3)n2c1	0.0%	x	i	i	u
c1ccc(Oc2ncnc3sccc23)cc1	-0.6%	-5.4%	i	i	11.2µM*
Clc1cccc(N2CCN(c3c4c(nc5nncn35)CCC4)CC2)c1	x	x	i	i	17.8µM*
COC1=C(Br)C(=O)c2ncccc2C1=O	15.8µM*	x	x	i	27.9%
CC(=O)C(C)Oc1ccc2c3c(c(=O)oc2c1C)CCCC3 (stereo not drawn)	2.2%	1.3%	i	i	20µM*
COc1ccccc1NC(=O)N(Cc1nnc2n1CCCCC2)c1ccc(F)cc1	-0.3%	x	i	i	19.3%
NNC(=O)c1ccc(COc2ccc3c(c2)CCC3)cc1	-19.9%	-8.7%	u	i	17.7%
CCC(=O)N1CCc2cc(Br)cc(S(=O)(=O)N3CCC(C(=O)Nc4cccc(C)c4)CC3)c21	x	x	i	i	17.5%
O=C(Cn1c(SCCOc2ccccc2Cl)nc2ccccc21)N1CCOCC1	x	x	i	i	21.3%
Cc1ccc(S(=O)(=O)Nc2ccc(N=Nc3ccc(O)cc3)cc2)cc1	-70.0%	20µM*	i	i	-91.9%
O=S(=O)(c1ccccc1F)N1CCN(c2nc(-c3cccs3)nc3ccccc23)CC1	-0.9%	x	x	x	x
Nn1c(SCC(=O)Nc2ccc(S(=O)(=O)Nc3nccs3)cc2)nnc1-c1ccco1	x	x	i	x	x
O=C(N/N=C/c1c[nH]c2ccc(Br)cc12)c1ccn(Cc2ccc(Cl)cc2Cl)n1	1.5%	-7.9%	28.2µM*	i	20.1%
CC(NC(=O)Cn1c(-c2cccs2)cc2cc(F)ccc21)c1ccccc1 (stereo not drawn)	x	x	i	i	10.4%
SMILES	aSyn yeast inh	Mito fusion yeast	FUS suppressor	Abeta yeast res	TDP43 rescue
Cc1cccc(C)c1NC(=O)C(c1ccccc1)N1CCN(C)CC1 (stereo not drawn)	u	x	i	i	23.5%
O=C(Nc1cnccn1)Nc1ccc(Cl)cc1Cl	8.1%	9.8%	i	i	15.8%
CS(=O)(=O)c1nc([N+](=O)[O-])nn1CCCc1ccccc1	-14.4%	x	i	i	17.8µM*
CC(=O)Nc1ccc(NS(=O)(=O)c2cc(-c3cnc(C4CC4)o3)ccc2C)cc1	-3.2%	-1.1%	i	i	-0.2%
CCCCCCCCNS(=O)(=O)CC1NCc2ccc(C)cc21 (stereo not drawn)	x	x	i	x	x
O=C(CC[C@H]1O[C@@H](n2cnc3c(NC(=O)c4ccccc4)ncnc32)[C@H](O)[C@@H]1O)NCc1ccccn1	-0.2%	x	i	i	u
